In PubChem BioAssay (EPA / NIEHS):
Calls of active or inactive are those of the source. The calls were made as follows: active = hit-call score of the fitted dose curve at least 0.9, where 1 is the maximum; inactive = score below 0.9.

Experiments:
Details in all cases: mRNA level, 48 h; actives raise or lower the signal
[1] = read-out: Lipase C (LIPC), LIPC (gene 3990); assay: LTEA_HepaRG_LIPC: Life Technologies and Expression Analysis (LTEA) Assay for Lipase C (LIPC) using HepaRG (AID 2283514)
Outline: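 In this multiplexed gene-expression screen, human HepaRG cultures received test chemicals for 48 h across eight concentrations with 100 uM highest, in duplicate. Values reflect LIPC mRNA induction or suppression versus DMSO vehicle, from normalized qRT-PCR.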

[2] = read-out: Lipoprotein lipase (LPL), LPL (gene 4023); assay: LTEA_HepaRG_LPL: Life Technologies and Expression Analysis (LTEA) Assay for Lipoprotein lipase (LPL) using HepaRG (AID 2283515)
Outline: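 Concentration-response testing used half-log steps from 100 uM in 0.5% DMSO on human HepaRG cells, 48 h, duplicate wells. Phenobarbital 1 mM served as induction control; LPL mRNA was normalized to ACTB, GAPDH, POLR2A.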

[3] = read-out: MicroRNA 122 (MIR122), gene 406906; assay: LTEA_HepaRG_MIR122: Life Technologies and Expression Analysis (LTEA) Assay for MicroRNA 122 (MIR122) using HepaRG (AID 2283516); also: the transcript read is the microRNA miR-122
Outline: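 qRT-PCR read-out (TaqMan, Fluidigm array), normalized to three housekeeping genes; HepaRG cells dosed 48 h at 8 concentrations up to 100 uM in 0.5% DMSO, duplicate; gain or loss fitted against DMSO baseline.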

[4] = read-out: matrix metalloproteinase-10 (MMP10), MMP10 (gene 4319); assay: LTEA_HepaRG_MMP10: Life Technologies and Expression Analysis (LTEA) Assay for matrix metalloproteinase-10 (MMP10) using HepaRG (AID 2283517)
Outline: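 In differentiated HepaRG cultures kept in 0.5% DMSO, test chemicals act for 48 h over an eight-point range with a top dose of 100 uM. Expression is then quantified by TaqMan RT-PCR against ACTB, GAPDH and POLR2A.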

MYC, MYC (gene 4609) = assay: LTEA_HepaRG_MYC: Life Technologies and Expression Analysis (LTEA) Assay for MYC using HepaRG (AID 2283518)
Outline: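 MYC transcript changes, up or down relative to 0.5% DMSO, from TaqMan qRT-PCR normalized to three housekeeping genes. Human HepaRG cultures received chemicals for 48 h at eight half-log concentrations up to 100 uM, in duplicate.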

[5] = read-out: matrix metalloproteinase-3 (MMP3), MMP3 (gene 4314); assay: LTEA_HepaRG_MMP3: Life Technologies and Expression Analysis (LTEA) Assay for matrix metalloproteinase-3 (MMP3) using HepaRG (AID 2283519)
Outline: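 Human liver HepaRG cultures received chemicals (top concentration 100 uM, 0.5% DMSO) for 48 h in duplicate. MMP3 mRNA induction or loss was then assessed via TaqMan qRT-PCR with housekeeping-gene normalisation.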

[6] = read-out: Paternally Expressed 10 (PEG10), PEG10 (gene 23089); assay: LTEA_HepaRG_PEG10: Life Technologies and Expression Analysis (LTEA) Assay for Paternally Expressed 10 (PEG10) using HepaRG (AID 2283520);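 as to AC50: PEG10 transcript by qRT-PCR normalised to ACTB GAPDH and POLR2A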
Outline: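 qRT-PCR read-out: PEG10 mRNA normalised to three housekeeping genes, fitted bidirectionally against 0.5% DMSO vehicle. HepaRG cells received test chemicals for 48 h in serum-free induction medium, 8 points, top 100 uM, half-log steps.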

[7] = read-out: Protein phosphatase 2A (PPP2R4), PTPA (gene 5524); assay: LTEA_HepaRG_PPP2R4: Life Technologies and Expression Analysis (LTEA) Assay for Protein phosphatase 2A (PPP2R4) using HepaRG (AID 2283522)
Outline: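 HepaRG, 48 h exposure, 8-pt half-log series from 100 uM, 0.5% DMSO vehicle, duplicates. Readout: PPP2R4 mRNA, Fluidigm qRT-PCR, housekeeping-normalized. Bidirectional curve fit vs DMSO baseline.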

[8] = read-out: Phosphatase and tensin (PTEN), PTEN (gene 5728); assay: LTEA_HepaRG_PTEN: Life Technologies and Expression Analysis (LTEA) Assay for Phosphatase and tensin (PTEN) using HepaRG (AID 2283523)
Outline: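 Expression of PTEN is quantified in the human liver line HepaRG following two days of dosing (top concentration 100 uM, half-log dilutions, 0.5% DMSO). Values derive from bidirectional curve fitting relative to DMSO controls.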

[9] = read-out: Nuclear factor NF-kappa-B p105 subunit (Homo sapiens) (UniProt P19838); assay: LTEA_HepaRG_NFKB1: Life Technologies and Expression Analysis (LTEA) Assay for Nuclear Factor Kappa B Subunit 1 (NFKB1) using HepaRG (AID 2283521);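 also: TaqMan qRT-PCR transcript normalised to ACTB GAPDH and POLR2A housekeeping genes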
Outline: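 Differentiated human HepaRG cells in serum-free induction medium with 0.5% DMSO were exposed for 48 h to eight half-log concentrations, top 100 uM, in duplicate. NFKB1 mRNA measured by Fluidigm TaqMan qRT-PCR, normalised to ACTB, GAPDH and POLR2A; bidirectional fit versus DMSO.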

Measured: AC50

Chain of Nuclear factor NF-kappa-B p105 subunit (Homo sapiens) (P19838 whole entry, looked up): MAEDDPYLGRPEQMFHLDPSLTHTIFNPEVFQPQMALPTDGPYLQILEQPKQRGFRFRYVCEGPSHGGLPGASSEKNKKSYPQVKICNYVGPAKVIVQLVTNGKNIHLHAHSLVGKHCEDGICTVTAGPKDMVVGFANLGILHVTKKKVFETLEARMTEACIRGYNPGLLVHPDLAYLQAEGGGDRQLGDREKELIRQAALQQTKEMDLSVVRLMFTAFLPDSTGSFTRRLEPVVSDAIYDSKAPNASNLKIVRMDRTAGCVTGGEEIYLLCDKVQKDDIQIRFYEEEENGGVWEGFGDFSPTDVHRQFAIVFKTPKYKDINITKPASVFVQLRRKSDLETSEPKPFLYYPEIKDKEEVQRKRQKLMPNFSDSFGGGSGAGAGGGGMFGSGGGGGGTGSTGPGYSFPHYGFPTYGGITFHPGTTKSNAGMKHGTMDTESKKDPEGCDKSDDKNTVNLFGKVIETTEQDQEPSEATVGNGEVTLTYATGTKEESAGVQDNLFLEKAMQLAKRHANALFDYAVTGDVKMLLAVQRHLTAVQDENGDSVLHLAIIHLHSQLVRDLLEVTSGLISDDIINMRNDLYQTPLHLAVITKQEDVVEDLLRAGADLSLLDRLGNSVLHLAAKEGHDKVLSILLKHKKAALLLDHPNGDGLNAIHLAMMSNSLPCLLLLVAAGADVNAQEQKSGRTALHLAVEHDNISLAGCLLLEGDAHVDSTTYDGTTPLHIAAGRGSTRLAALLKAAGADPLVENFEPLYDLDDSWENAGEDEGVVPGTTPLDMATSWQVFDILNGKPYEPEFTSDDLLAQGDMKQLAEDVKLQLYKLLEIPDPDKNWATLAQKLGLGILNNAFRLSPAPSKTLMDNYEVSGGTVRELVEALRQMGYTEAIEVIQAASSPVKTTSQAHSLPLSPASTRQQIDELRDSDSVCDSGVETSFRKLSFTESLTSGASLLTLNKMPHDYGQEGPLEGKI

CSc1nc(NC(C)C)nc(NC(C)C)n1
active: [3] 50 µM | [6] 22.5 µM
not listed: [9]
inactive: all other assays above

CCOC(=O)COc1cc(-c2nn(C)c(OC(F)F)c2Cl)c(F)cc1Cl
inactive: all assays above

CC(C)=CC1C(C(=O)OCN2C(=O)C3=C(CCCC3)C2=O)C1(C)C (stereo not drawn)
not listed: MYC, MYC (gene 4609) | [9]
inactive: all other assays above

CCC(=O)Nc1ccc(Cl)c(Cl)c1
active: MYC, MYC (gene 4609) 50 µM | [6] 65 µM
not listed: [9]
inactive: all other assays above

C[Si](Cn1cncn1)(c1ccc(F)cc1)c1ccc(F)cc1
inactive: [6] | [7] | [8]
active: [1] 26.7 µM | [2] 50 µM | [3] 61.4 µM | MYC, MYC (gene 4609) 68.1 µM | [5] 11.6 µM

CNC(=O)Oc1cccc2c1OC(C)(C)O2
not listed: [9]
inactive: all other assays above

CC[C@H](C)[C@H]1O[C@]2(C=C[C@@H]1C)C[C@@H]1C[C@@H](C/C=C(\C)[C@@H](O[C@H]3C[C@H](OC)[C@@H](O[C@H]4C[C@H](OC)[C@@H](NC)[C@H](C)O4)[C@H](C)O3)[C@@H](C)/C=C/C=C3\CO[C@@H]4[C@H](O)C(C)=C[C@@H](C(=O)O1)[C@]34O)O2
active: [2] 12.1 µM | [3] 55.6 µM | [4] 29.4 µM | MYC, MYC (gene 4609) 32 µM | [5] 92.9 µM | [6] 13.3 µM | [7] 33.3 µM | [8] 23.5 µM
inactive: [1]

COc1cccc(C(=O)NN(C(=O)c2cc(C)cc(C)c2)C(C)(C)C)c1C
inactive: all assays above

CCOP(=O)(OCC)Oc1cc(C)nc(C(C)C)n1
not listed: [9]
inactive: all other assays above

CCOP(=O)(SC(C)CC)N1CCSC1=O (stereo not drawn)
active: [1] 25.6 µM | [6] 26.2 µM
not listed: [4] | [9]
inactive: all other assays above

Cc1cc(C2CC2)nc(Nc2ccccc2)n1
not listed: [9]
inactive: all other assays above

Cc1ccn2nc(S(=O)(=O)Nc3c(F)cccc3F)nc2n1
not listed: [9]
inactive: all other assays above

CCc1cccc(C)c1N(C(=O)CCl)C(C)COC (stereo not drawn)
not listed: MYC, MYC (gene 4609)
inactive: all other assays above

C=C(C)[C@H]1Cc2c(ccc3c2O[C@@H]2COc4cc(OC)c(OC)cc4[C@@H]2C3=O)O1
inactive: [9] | [8]
active: [1] 12.7 µM | [2] 2.16 µM | [3] 1.32 µM | [4] 17.7 µM | MYC, MYC (gene 4609) 6.64 µM | [5] 14.3 µM | [6] 0.173 µM | [7] 50 µM

CSc1nnc(C(C)(C)C)c(=O)n1N
inactive: all assays above

CCOP(=S)(OCC)Oc1ccc2c(C)c(Cl)c(=O)oc2c1
active: [1] 74.7 µM | [3] 50 µM | MYC, MYC (gene 4609) 50 µM | [6] 13.2 µM
not listed: [9]
inactive: all other assays above

C#CC(C)(C)NC(=O)c1cc(Cl)cc(Cl)c1
active: [6] 50 µM
not listed: [4]
inactive: all other assays above

CCCSP(=O)(OCC)SCCC
not listed: [9]
inactive: all other assays above

CC(C)N(C(=O)SCC(Cl)=C(Cl)Cl)C(C)C
not listed: [9]
inactive: all other assays above

CSC1=N[C@@](C)(c2ccccc2)C(=O)N1Nc1ccccc1
active: [1] 31.4 µM | [2] 26.9 µM | [3] 50 µM | MYC, MYC (gene 4609) 31.2 µM | [6] 20.1 µM
inactive: [4] | [5] | [7] | [8]

COP(=O)(NC(C)=O)SC (stereo not drawn)
not listed: [9]
inactive: all other assays above

COP(=O)(OC)OC(Br)C(Cl)(Cl)Br (stereo not drawn)
not listed: [3] | [9]
inactive: all other assays above

CON=C(C(=O)OC)c1ccccc1CON=C(C)c1cccc(C(F)(F)F)c1
inactive: all assays above

CCOP(=S)(OCC)Oc1ccc([N+](=O)[O-])cc1
not listed: [2]
inactive: all other assays above

CCOP(=S)(Oc1cnc(C(C)(C)C)nc1)OC(C)C (stereo not drawn)
active: [1] 18.8 µM | [6] 13.3 µM
inactive: all other assays above

CCNc1nc(Cl)nc(NC(C)(C)C#N)n1
active: [6] 26.5 µM
not listed: [9]
inactive: all other assays above

C#CCC1=C(C)C(OC(=O)C2C(C=C(C)C)C2(C)C)CC1=O (stereo not drawn)
active: [5] 81.9 µM
not listed: [9]
inactive: all other assays above

COP(=O)(OC)SCn1c(=O)oc2cc(Cl)cnc21
active: [1] 79.1 µM | [6] 62.4 µM
inactive: all other assays above

CCOP(=S)(OCC)OC(Cl)C(Cl)(Cl)Cl (stereo not drawn)
inactive: all assays above

CC(Oc1cccc(Cl)c1)C(=O)O (stereo not drawn)
not listed: [8] | [9]
inactive: all other assays above
